Test results reported in PubChem BioAssay.
Potency and affinity values are given separately. Records with an inconclusive call do not appear. The source made the active and inactive calls. Unless noted, the rule behind the calls is not given here.

Assays:
[1] = RMG-1 ovarian cancer cell viability loss – cherry-pick, dose response (AID 687029;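 active = signal drop whose fitted half-maximal concentration is at most twice the top valid dose, in every test run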;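 note: cells exposed to compound for 96 hours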); settings: RMG-1 viability, CellTiterGlo ATP luminescence, 96 h; series mostly up to 35 µM
[2] = IOSE-T80 viability loss, PAX8-independent line – cell-based, cherry-pick, selectivity assay for PAX8 inhibitor project, dose response (AID 687032;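 active = fitted half-maximal concentration for viability loss no higher than twice the top valid dose, in every repeat run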;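 note: cells exposed to compound for 96 h before reading; 0% = neutral control wells and -100% = 2 µM mitoxantrone kill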); settings: CellTiterGlo ATP luminescence, 96 h; series mostly up to 35 µM
[3] = CMV-driven luciferase expression suppression in HEK293 – cell-based, luminescence, dry powder, counter-screen for Pax8 inhibitor project, dose response (AID 743020;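 active = signal-lowering compounds whose fitted half-maximal concentration is at or below twice the top tested dose in every run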;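 note: HEK293 cells stably expressing the CMV luciferase reporter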); settings: HEK293 CMV-luciferase reporter, SteadyGlo luminescence, 24 h; series mostly up to 35 µM
[4] = general cell-killing toxicity readout – plate reader, dry powder samples, cytotoxicity control for PAX8 inhibitor project, dose response (AID 743021); settings: cell line, non-specific cytotoxicity counter-screen; series mostly up to 35 µM
[5] = IGROV1 cell killing – plate reader, dry powder samples, PAX8 inhibitor project, dose response (AID 743043); settings: IGROV1 ovarian cancer cell cytotoxicity; series mostly up to 35 µM;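 note: more negative means fewer viable cells or more cytotoxicity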
[6] = OVCAR-3 cell viability loss – plate reader, dry powder samples, PAX8 inhibitor project, dose response (AID 743044); settings: NIH:OVCAR-3 ovarian cancer cell viability; max activity: at 35 µM, hits give low values unless noted; series mostly up to 50 µM
[7] = toxicity toward immortalized ovarian surface epithelium – cell-based, plate reader, dry powder samples, cytotoxicity control for PAX8 inhibitor project, dose response (AID 743045); settings: IOSE-T80 ovarian epithelial cells; series mostly up to 35 µM;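 note: 0% = neutral control median and -100% = positive control median; more negative values mean more cell killing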
[8] = A2780 cell killing – plate reader, dry powder samples, cytotoxicity control, dose response (AID 743046); settings: A2780 ovarian cancer cytotoxicity; series mostly up to 35 µM;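 note: 0% = neutral control wells and -100% = cytotoxic reference compound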
[9] = OVCAR8 cell viability loss – plate reader, dry powder samples, PAX8 project, dose response (AID 743197); settings: series mostly up to 35 µM

Measured: max activity

C[C@@H]1CN([C@H](C)CO)C(=O)c2cc(NC(=O)CCCCCC(=O)Nc3ccccc3N)ccc2O[C@@H](C)CCCCO[C@H]1CN(C)Cc1ccc(Cl)c(Cl)c1
inactive: [1] | [2] | [3] | [4] | [5] | [6] -28.2% | [7] | [8]

COc1ccc(S(=O)(=O)Nc2ccc3c(c2)CC(=O)N([C@H](C)CO)C[C@H](C)[C@@H](CN(C)Cc2ccc(-c4ccccc4)cc2)O3)cc1
inactive: [1] | [2] | [3] | [4] | [5] | [6] 36.7% [at 2.1 µM, hits give low values] | [7] | [8] | [9]

O=C(C[C@H]1CC[C@@H]2[C@H](COC[C@@H](O)CN2S(=O)(=O)c2cccc(Cl)c2)O1)Nc1ccc(-c2ccccc2)cc1
inactive: [1] | [2] | [3] | [4] | [5] | [6] -18.4% | [7] | [8]

C[C@@H]1CN([C@H](C)CO)C(=O)c2c(c3ccccc3n2C)-c2ccccc2CO[C@@H]1CN(C)C
inactive: [1] | [2] | [3] | [4] | [5] | [6] 18.1% [at 0.5 µM, hits give low values] | [7] | [8] | [9]

Cc1ccc(S(=O)(=O)Nc2cccc3c2O[C@@H](CN(C)C(=O)Nc2ccc(C(F)(F)F)cc2)[C@@H](C)CN([C@H](C)CO)C3=O)cc1
inactive: [1] | [2] | [3] | [4] | [5] | [6] 25% [at 2.1 µM, hits give low values] | [7] | [8] | [9]

CCCN1[C@H](C(=O)N2CCOCC2)[C@@H](CO)[C@@H]2Cn3c(ccc(/C=C/c4ccccc4)c3=O)[C@@H]21
inactive: [1] | [2] | [3] | [4] | [5] | [6] -10.3% [at 0.5 µM, hits give low values] | [7] | [8]

C[C@H]1CCCCO[C@@H](CN(C)C(=O)Nc2ccc(C(F)(F)F)cc2)[C@@H](C)CN([C@@H](C)CO)C(=O)c2cc(NS(=O)(=O)c3cn(C)cn3)ccc2O1
inactive: [1] | [2] | [3] | [4] | [5] | [6] -16.1% | [7] | [8] | [9]

C[C@H]1CN([C@@H](C)CO)S(=O)(=O)c2ccc(-c3ccc(C#N)cc3)cc2O[C@@H]1CN(C)Cc1cccc(F)c1
inactive: [1] | [2] | [3] | [4] | [5] | [6] -11.6% [at 16 µM, hits give low values] | [7] | [8]

C[C@H]1CCCCO[C@H](CN(C)Cc2ccc(Cl)c(Cl)c2)[C@@H](C)CN([C@@H](C)CO)C(=O)c2cc(NC(=O)Nc3ccc(F)cc3)ccc2O1
inactive: [1] | [2] | [3] | [4] | [5] | [6] -19.8% [at 0.26 µM, hits give low values] | [7] | [8] | [9]

C[C@@H]1CCCCO[C@H](CN(C)Cc2ccc(C(F)(F)F)cc2)[C@@H](C)CN([C@@H](C)CO)C(=O)c2cc(NS(=O)(=O)c3ccccc3)ccc2O1
inactive: [1] | [2] | [3] | [4] | [5] | [6] -9.99% | [7] | [8]

CS(=O)(=O)N1C[C@@H]2N[C@H](C1)[C@@H]2c1ccc(-c2ccccc2)cc1
inactive: [1] | [2] | [3] | [4] | [5] | [6] 15.8% [at 1 µM, hits give low values] | [7] | [8]

C[C@@H]1CN([C@@H](C)CO)C(=O)Cc2cc(NC(=O)C3CC3)ccc2O[C@H]1CN(C)Cc1ccc(-c2ccccc2)cc1
inactive: [1] | [2] | [3] | [4] | [5] | [6] 11.5% [at 0.26 µM, hits give low values] | [7] | [8] | [9]

C[C@H]1CCCCO[C@@H](CN(C)C(=O)NC2CCCCC2)[C@@H](C)CN([C@@H](C)CO)C(=O)c2cc(NC(=O)Nc3ccc(C(F)(F)F)cc3)ccc2O1
inactive: [1] | [2] | [3] | [4] | [5] | [6] 10.8% [at 2.1 µM, hits give low values] | [7] | [8] | [9]

C[C@H]1CCCCO[C@H](CN(C)Cc2ccc(Cl)c(Cl)c2)[C@@H](C)CN([C@@H](C)CO)C(=O)c2cc(NC(=O)Nc3ccccc3)ccc2O1
inactive: [1] | [2] | [3] | [4] | [5] | [6] -18.6% | [7] | [8]

C[C@@H]1CCCCO[C@H](CN(C)S(=O)(=O)c2ccc(Cl)cc2)[C@@H](C)CN([C@@H](C)CO)C(=O)c2cc(NC(=O)CCC(F)(F)F)ccc2O1
inactive: [1] | [2] | [3] | [4] | [5] | [6] 17.2% [at 2.1 µM, hits give low values] | [7] | [8] | [9]

C[C@@H]1CCCCO[C@@H](CN(C)Cc2ccc(Cl)c(Cl)c2)[C@H](C)CN([C@H](C)CO)C(=O)c2cc(NC(=O)Nc3ccccc3)ccc2O1
inactive: [1] | [2] | [3] | [4] | [5] | [6] 13.2% [at 0.5 µM, hits give low values] | [7] | [8] | [9]

C[C@H](CO)N1C[C@H](C)[C@@H](CN(C)Cc2ccc(Oc3ccccc3)cc2)OCc2ccccc2-c2c(n(C)c3ccccc23)C1=O
inactive: [1] | [2] | [3] | [4] | [5] | [6] 1.33% | [7] | [8] | [9]

C[C@H]1CCCCO[C@H](CN(C)S(=O)(=O)c2ccc(Cl)cc2)[C@@H](C)CN([C@@H](C)CO)C(=O)c2cc(NS(=O)(=O)c3ccc(Cl)cc3)ccc2O1
inactive: [1] | [2] | [3] | [4] | [5] | [6] -21.5% | [7] | [8] | [9]

C[C@@H]1CN([C@@H](C)CO)C(=O)c2ccccc2-c2ccccc2CO[C@@H]1CN(C)Cc1ccc2c(c1)OCCN2C
inactive: [1] | [2] | [3] | [4] | [5] | [6] 3.55% | [7] | [8] | [9]

C[C@@H]1CCCCO[C@H](CN(C)C(=O)C2CCCCC2)[C@@H](C)CN([C@@H](C)CO)C(=O)c2cc(NC(=O)Nc3ccccc3)ccc2O1
inactive: [1] | [2] | [3] | [4] | [5] | [6] 37.9% [at 1 µM, hits give low values] | [7] | [8] | [9]

O=C(C[C@H]1C[C@@H]2c3cc(NC(=O)Nc4ccc(C(F)(F)F)cc4)ccc3O[C@@H]2[C@@H](CO)O1)NCCc1ccccc1
inactive: [1] | [2] | [3] | [4] | [5] | [6] -7.36% [at 8 µM, hits give low values] | [7] | [8]

COCCNC(=O)C[C@@H]1C[C@H]2c3cc(NC(=O)Nc4ccc(C(F)(F)F)cc4)ccc3O[C@H]2[C@H](CO)O1
inactive: [1] | [2] | [3] | [4] | [5] | [6] -18.8% | [7] | [8]

Cc1ccc(S(=O)(=O)Nc2ccc3c(c2)C(=O)N([C@H](C)CO)C[C@@H](C)[C@H](CN(C)S(=O)(=O)c2ccc(Cl)cc2)OCCCC[C@H](C)O3)cc1
inactive: [1] | [2] | [3] | [4] | [5] | [6] -15.5% | [7] | [8]

C[C@@H]1CCCCO[C@@H](CN(C)Cc2ccccc2)[C@H](C)CN([C@H](C)CO)C(=O)c2cc(NC(=O)Nc3ccc(C(F)(F)F)cc3)ccc2O1
inactive: [1] | [2] | [3] | [4] | [5] | [6] -20.2% [at 16 µM, hits give low values] | [7] | [8]

C[C@@H]1CCCCO[C@H](CN(C)C(=O)c2ccccc2)[C@@H](C)CN([C@@H](C)CO)C(=O)c2cc(NC(=O)Nc3ccc(C(F)(F)F)cc3)ccc2O1
inactive: [1] | [2] | [3] | [4] | [5] | [6] 20.2% [at 2.1 µM, hits give low values] | [7] | [8] | [9]

C[C@@H]1CN([C@H](C)CO)C(=O)c2cc(NC(=O)Nc3ccccc3)ccc2O[C@@H](C)CCCCO[C@H]1CN(C)Cc1ccc(Cl)c(Cl)c1
inactive: [1] | [2] | [3] | [4] | [5] | [6] -19.3% | [7] | [8] | [9]

C[C@H](CO)N1C[C@H](C)[C@H](CN(C)Cc2ccc3c(c2)OCO3)OCCCC[C@H](C)Oc2ccc(NS(=O)(=O)c3ccc(Cl)cc3)cc2C1=O
inactive: [1] | [2] | [3] | [4] | [5] | [6] 2.84% | [7] | [8] | [9]

C[C@@H]1CCCCO[C@H](CN(C)Cc2ccc(C(F)(F)F)cc2)[C@H](C)CN([C@@H](C)CO)C(=O)c2cc(NC(=O)Nc3ccc(F)cc3)ccc2O1
inactive: [1] | [2] | [3] | [4] | [5] | [6] -17.3% | [7] | [8] | [9]

C[C@H]1CN([C@@H](C)CO)C(=O)c2cc(NS(=O)(=O)c3ccc(Cl)cc3)ccc2O[C@H]1CN(C)Cc1ccc(Cl)c(Cl)c1
inactive: [1] | [2] | [3] | [4] | [5] | [6] -29.6% | [7] | [8]
